Laboratory results reported in PubChem BioAssay (EPA / NIEHS).
Several values for one entry are separate records, joined by “and”; a condition that tells them apart may be missing. Equal entries are not always repeated. A structure can be active in one record and inactive in another. Activity calls are given as the source filed them. How the source made its calls: active means hit-call score of the fitted dose curve at least 0.9, where 1 is the maximum; inactive means score below 0.9.

Tests used:
CD69, CD69 (gene 969) = assay: BSK_IMphg_CD69: BioMAP Diversity Plus: IMphg Assay for CD69 Biomarker Activity (AID 2284257); conditions: primary human endothelial cells with macrophages
In short: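 Human venular endothelial cells co-cultured with macrophages; CD69 quantified by ELISA 24 h after compound addition. Activity fitted in the positive direction relative to DMSO baseline; cytotoxicity tracked in parallel cultures via SRB total-protein staining.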

[1] = read-out: Eotaxin 3, CCL26 (gene 10344); assay: BSK_BF4T_Eotaxin3: BioMAP Diversity Plus: BF4T Assay for Eotaxin 3 Biomarker Activity (AID 2284258); conditions: primary human bronchial epithelial cells with fibroblasts
In short: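 Co-culture of human bronchial epithelial cells and dermal fibroblasts, exposed to chemicals for 24 h versus DMSO. Eotaxin-3 quantified by ELISA; cytotoxicity checked in parallel cultures by sulforhodamine B total-protein staining.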

[2] = read-out: Monocyte Chemoattractant Protein-1 (MCP1), CCL2 (gene 6347); assay: BSK_BF4T_MCP1: BioMAP Diversity Plus: BF4T Assay for Monocyte Chemoattractant Protein-1 (MCP1) Biomarker Activity (AID 2284259); conditions: primary human bronchial epithelial cells with fibroblasts
In short: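 Co-culture of bronchial epithelial cells and dermal fibroblasts dosed with chemical; MCP-1 measured by ELISA 24 h later. Activity fitted in positive direction versus DMSO; cytotoxicity checked by SRB staining in parallel cultures.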

[3] = read-out: Intercellular Adhesion Molecule 1 (ICAM1), ICAM1 (gene 3383); assay: BSK_BF4T_ICAM1: BioMAP Diversity Plus: BF4T Assay for Intercellular Adhesion Molecule 1 (ICAM1) Biomarker Activity (AID 2284260); conditions: primary human bronchial epithelial cells with fibroblasts
In short: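 Co-culture of human bronchial epithelial cells and dermal fibroblasts exposed 24 h to chemical; cell-surface ICAM-1 quantified by ELISA. Parallel SRB total-protein staining assessed cytotoxicity; activity fitted relative to DMSO.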

[4] = read-out: Interleukin-8 (IL8), CXCL8 (gene 3576); assay: BSK_MyoF_IL8: BioMAP Diversity Plus: MyoF Assay for Interleukin-8 (IL8) Biomarker Activity (AID 2284261); conditions: primary human lung fibroblasts
In short: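 ELISA read-out of IL-8 from primary human lung fibroblasts, 24 h post-dose; positive-direction curve fitting relative to DMSO vehicle baseline.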

CD90, THY1 (gene 7070) = assay: BSK_BF4T_CD90: BioMAP Diversity Plus: BF4T Assay for CD90 Biomarker Activity (AID 2284262); conditions: primary human bronchial epithelial cells with fibroblasts
In short: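 Co-culture of human bronchial epithelial cells and dermal fibroblasts, 24 h compound exposure. Cell-surface CD90 measured by ELISA relative to DMSO; parallel SRB total-protein staining for cytotoxicity.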

[5] = read-out: Interleukin-8 (IL8), CXCL8 (gene 3576); assay: BSK_BF4T_IL8: BioMAP Diversity Plus: BF4T Assay for Interleukin-8 (IL8) Biomarker Activity (AID 2284263); conditions: primary human bronchial epithelial cells with fibroblasts
In short: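 Human bronchial epithelial cells with dermal fibroblasts co-culture; IL-8 measured by ELISA 24 hours after dosing, fitted vs DMSO. Cytotoxicity tracked in parallel cultures by SRB total-protein staining.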

[6] = read-out: Interleukin-1 alpha (IL1a), IL1A (gene 3552); assay: BSK_BF4T_IL1a: BioMAP Diversity Plus: BF4T Assay for Interleukin-1 alpha (IL1a) Biomarker Activity (AID 2284264); conditions: primary human bronchial epithelial cells with fibroblasts
In short: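 Human bronchial epithelial cells co-cultured with dermal fibroblasts, dosed and read at 24 h. Secreted/surface IL-1α quantified by ELISA; gain-of-signal fitted relative to DMSO baseline. Parallel SRB total-protein staining tracked cytotoxicity.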

[7] = read-out: Plasminogen activator inhibitor-1 (PAI1), SERPINE1 (gene 5054); assay: BSK_MyoF_PAI1: BioMAP Diversity Plus: MyoF Assay for Plasminogen activator inhibitor-1 (PAI1) Biomarker Activity (AID 2284256); conditions: primary human lung fibroblasts;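 further: PAI-1 protein level measured by ELISA in fibroblast cultures; PAI-1 read 24 h after compound addition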
In short: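 ELISA read-out of PAI-1 from primary human lung fibroblast cultures 24 h after dosing; gain-of-signal fit versus DMSO control.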

Q: With OCC(F)(F)C(F)(F)C(F)(F)C(F)(F)C(F)(F)C(F)F as the molecule, how does the outcome (CD69, CD69 (gene 969)) read?
A: inactive

Q: What about the outcome [1] of the same molecule?
A: inactive

Q: And the outcome [2]?
A: inactive

Q: What about the outcome [3] of the same molecule?
A: inactive

Q: What about the outcome [4] of the same molecule?
A: inactive

Q: What about the outcome (CD90, THY1 (gene 7070)) of the same molecule?
A: inactive

Q: What about the outcome [5] of the same molecule?
A: inactive

Q: What about the outcome [6] of the same molecule?
A: inactive

Q: How did the AC50 [4] turn out when CCCCCCCCCCCCCCCC[N+](C)(C)Cc1ccccc1 was run?
A: 5.84 µM (active)

Q: For CCCCCCCCC(F)(F)C(F)(F)C(F)(F)C(F)(F)C(F)(F)C(F)(F)F, which outcome (CD69, CD69 (gene 969)) is on record?
A: inactive

Q: And the outcome [1]?
A: inactive

Q: What about the outcome [2] of the same molecule?
A: inactive

Q: What about the outcome [3] of the same molecule?
A: inactive

Q: And the outcome [4]?
A: inactive

Q: And the outcome (CD90, THY1 (gene 7070))?
A: inactive

Q: And the outcome [5]?
A: inactive

Q: And the outcome [6]?
A: inactive

Q: With C=CC/C=C/C/C=C/C/C=C/C as the molecule, how does the outcome [4] read?
A: inactive

Q: What does the source list for O=S(=O)(OCC(F)F)C(F)(F)F?
A: outcome (CD69, CD69 (gene 969)): inactive; outcome [1]: inactive; outcome [2]: inactive; outcome [3]: inactive; outcome [4]: inactive; outcome (CD90, THY1 (gene 7070)): inactive; outcome [5]: inactive; outcome [6]: inactive

Q: How did the outcome (CD69, CD69 (gene 969)) turn out when C=C(C)C(=O)OCCC(F)(F)C(F)(F)C(F)(F)C(F)(F)C(F)(C(F)(F)F)C(F)(F)F was run?
A: inactive

Q: What about the outcome [1] of the same molecule?
A: inactive

Q: And the outcome [2]?
A: inactive

Q: And the outcome [3]?
A: inactive

Q: And the outcome [4]?
A: inactive

Q: And the outcome (CD90, THY1 (gene 7070))?
A: inactive

Q: And the outcome [5]?
A: inactive

Q: And the outcome [6]?
A: inactive

Q: With O=C(CC(=O)C(F)(F)C(F)(F)F)C(F)(F)F as the molecule, how does the outcome (CD69, CD69 (gene 969)) read?
A: inactive

Q: What about the outcome [1] of the same molecule?
A: inactive

Q: What about the outcome [2] of the same molecule?
A: inactive

Q: What about the outcome [3] of the same molecule?
A: inactive

Q: And the outcome [4]?
A: inactive

Q: And the outcome (CD90, THY1 (gene 7070))?
A: inactive

Q: And the outcome [5]?
A: inactive

Q: What about the outcome [6] of the same molecule?
A: inactive

Q: For O=C(O)C(F)(OC(F)(F)C(F)(OC(F)(F)C(F)(OC(F)(F)C(F)(F)C(F)(F)F)C(F)(F)F)C(F)(F)F)C(F)(F)F (stereo unspecified), which outcome (CD69, CD69 (gene 969)) is on record?
A: inactive

Q: What about the outcome [1] of the same molecule?
A: inactive

Q: What about the outcome [2] of the same molecule?
A: inactive

Q: What about the outcome [3] of the same molecule?
A: inactive

Q: And the outcome [4]?
A: inactive

Q: What about the outcome (CD90, THY1 (gene 7070)) of the same molecule?
A: inactive

Q: And the outcome [5]?
A: inactive

Q: What about the outcome [6] of the same molecule?
A: inactive

Q: With C#C[C@]1(O)CC[C@H]2[C@@H]3CCc4cc(OC)ccc4[C@H]3CC[C@@]21C as the molecule, how does the outcome [4] read?
A: inactive

Q: Which outcome (CD69, CD69 (gene 969)) does the source give for O=C(O)C(F)(F)C(F)(F)OC(F)(F)F here?
A: inactive

Q: What about the outcome [1] of the same molecule?
A: inactive

Q: What about the outcome [2] of the same molecule?
A: inactive

Q: And the outcome [3]?
A: inactive

Q: And the outcome [4]?
A: inactive

Q: What about the outcome (CD90, THY1 (gene 7070)) of the same molecule?
A: inactive

Q: And the outcome [5]?
A: inactive

Q: What about the outcome [6] of the same molecule?
A: inactive

Q: Which outcome (CD69, CD69 (gene 969)) does the source give for O=S(=O)(OCCOC(F)(F)F)C(F)(F)F here?
A: inactive

Q: And the outcome [1]?
A: inactive

Q: What about the outcome [2] of the same molecule?
A: inactive

Q: And the outcome [3]?
A: inactive

Q: And the outcome [4]?
A: inactive

Q: What about the outcome (CD90, THY1 (gene 7070)) of the same molecule?
A: inactive

Q: And the outcome [5]?
A: inactive

Q: What about the outcome [6] of the same molecule?
A: inactive

Q: Which results are given for C=CC(=O)OCC(F)(F)C(F)(F)C(F)(F)C(F)(F)COC(=O)C=C?
A: AC50 (CD69, CD69 (gene 969)): 30 µM (active); AC50 [1]: 21.9 µM (active) and 30 µM (active); AC50 [2]: 11.2 µM (active) and 15.5 µM (active); AC50 [3]: 9.07 µM (active) and 16.9 µM (active); AC50 [4]: 19.5 µM (active) and 13.8 µM (active); outcome (CD90, THY1 (gene 7070)): inactive; AC50 [5]: 30 µM (active); outcome [5]: inactive; AC50 [6]: 30 µM (active) and 46.8 µM (active)

Q: What does the source list for CS(C)(=O)=O?
A: outcome [7]: inactive; outcome [4]: inactive

Q: How did the outcome (CD69, CD69 (gene 969)) turn out when OCCCC(F)(F)C(F)(F)C(F)(F)F was run?
A: inactive

Q: And the outcome [1]?
A: inactive

Q: And the outcome [2]?
A: inactive

Q: What about the outcome [3] of the same molecule?
A: inactive

Q: What about the outcome [4] of the same molecule?
A: inactive

Q: What about the outcome (CD90, THY1 (gene 7070)) of the same molecule?
A: inactive

Q: What about the outcome [5] of the same molecule?
A: inactive

Q: What about the outcome [6] of the same molecule?
A: inactive
